Key:
Experiment in all cases: PBM binding z-score (relative to random genomic background probes); higher = stronger binding; sequences stand for … in GC…GCGATTGACAGCGTAGAATGAAGG
[1] = tested on: RARb homodimer (NR concentration 270 nM)
Procedure, shortened: (§1)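 For binding z-scores, the reference was random background probes on custom Agilent 4×180K protein-binding microarrays. These arrays were incubated 1 h with ligand-free nuclear receptor dimers in PBS pH 7.4, 2% milk, 0.02% Triton X-100, 1 mM DTT, 0.2 mg/mL BSA and 0.4 mg/ml salmon testes DNA. Fluorescence was scanned after antibody detection of each partner (one per run) and regression-normalized.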

[2] = tested on: RARg:RXRa (NR concentration 270 nM, RXRa partner concentration 90 nM)
Procedure, shortened: as §1

[3] = tested on: RARg homodimer (NR concentration 270 nM)
Procedure, shortened: as §1

[4] = tested on: RXRa DBDmut IVT, anti-RXR (DBD mutation: RXRa K156A/R161A, NR concentration 90 nM)
Procedure, shortened: as §1

[5] = tested on: RXRa homodimer (NR concentration 180 nM)
Procedure, shortened: as §1

[6] = tested on: THRa:RXRa (NR concentration 90 nM, RXRa partner concentration 90 nM)
Procedure, shortened: as §1

[7] = tested on: THRa homodimer (NR concentration 90 nM)
Procedure, shortened: as §1

[8] = tested on: VDR homodimer (NR concentration 270 nM)
Procedure, shortened: as §1

Sequence	PBM binding z-score [1]	PBM binding z-score [2]	PBM binding z-score [3]	PBM binding z-score [4]	PBM binding z-score [5]	PBM binding z-score [6]	PBM binding z-score [7]	PBM binding z-score [8]
CAAACTAGGTCTAGGTCAAAGTCGGTTTGTGCCA	2.76	2.15	2.3	0.796	1.83	2.9	1.64	1.1
CCTACTGGGCCAACAGGTCATTGATATCAACGTT	2.5	2.56	2.13	0.159	1.91	1.63	0.207	0.761
ACTAGCAGGTCAAGTTTGGGTCACTCAAACAAAG	4.03	7.23	5.73	2.25	4.85	4.38	1.93	2.13
GCATATAGGTAATACAAGGTGAGAGTCCGATTGT	0.849	0.265	0.368	0.552	0.4	3.98	0.807	0.0557
TCTAGTTGGTCACGGAGGTCACACACGACGGGTA	4.44	4.66	4.79	0.886	4.58	3.61	2.53	3.25
ACTAGCAGGCCAGGTTTGGGTCACTCAAACAAAG	1.92	1.47	0.836	-0.798	0.628	2.11	0.999	-0.155
GGAACGAGGACAAGTTGATAGCAGAGTTTGATGG	0.51	0.796	1.26	1.62	0.0511	2.53	1.58	0.892
TATACAGGGTCAAAGGCCAGCGTACGAATGTCGA	3.48	5.75	4.83	2.96	7.31	3.54	0.731	2.16
CCTACTTGGTCAGGAGGTCACACACCGGATATGA	4.48	4.98	4.1	0.751	5.02	3.59	2.33	2.54
TCTATTAGTTGATTAGGGCATCCGAAACAGCGGA	0.405	0.611	0.418	1.08	0.604	0.428	0.317	0.435
TAGCCTAGGTCATGCAGGCCAGTATAGTGTCGGC	2.76	4	4.12	0.936	2.96	3	0.919	0.989
CGTCAAAGATCAACTAAGGTAACGTAAAGCACGC	0.577	0.743	0.647	0.338	0.921	4.69	1.79	0.342
GATACAGGGTCAAGGCCACAGTACGCGTATTGAT	3.85	5.44	5.11	2.15	5.9	3.69	1.85	1.84
ACTAGCAGGCCAAGTTTGGGTCGCTCAAACAAAG	0.422	0.182	-0.0192	-0.368	-0.399	0.704	-0.599	-0.503
CCTGCTAGGTCAATGTTCAGCTAAAGCAGCTCGC	2.69	3.48	4.07	1.93	1.91	2.34	0.628	0.0912
GCTTACGGGTCTAAGGTTATAGCATGAATAGAAT	0.97	0.869	0.598	1.27	1.46	2.16	1.21	1.04
ACTATTAGTTGAGTCGAGGGCAACCGATAGGTTG	1.2	0.788	0.802	0.52	0.607	2.3	0.603	1.05
TCATATAGGTAAAAGGTGAATGTCGGTGTGGTAA	1.88	1.75	1.04	1.81	2.85	1.5	0.686	0.531
CGTCCAAGGTCATAGGAGGTCAGTGAGGACAGAT	5.13	6.73	7.15	4.28	6.16	5.22	4.53	5.81
ATCTCTAGGTAAAAGTTCAGTGAGTCCCGAGGAT	2.32	1.86	1.93	0.855	1.73	1.13	0.291	2.34
ACTATTAGTTGAGTTAGGGCAACCGATACGACGC	0.47	0.417	0.783	0.652	0.292	1.21	0.245	0.368
GCGACTTGGGCATCAGCAGGTTACCATAACTTAA	-0.0318	-0.252	-0.319	-0.131	-0.00546	0.236	0.128	-0.321
CGAACGAGGGCATGAGTTGATCGCAAATGCCGAT	0.684	1.04	1.28	2.51	0.767	1.04	-0.361	1.79

Sequence	PBM binding z-score [1]	PBM binding z-score [2]	PBM binding z-score [3]	PBM binding z-score [4]	PBM binding z-score [5]	PBM binding z-score [6]	PBM binding z-score [7]	PBM binding z-score [8]
CGAAGGAGGGCATGAGTTGATAGCAAATGCCGAT	0.409	0.997	1.45	0.567	0.619	0.292	-0.803	0.969
GCTAGTTGGTCAGTAAAAGGTCCCACACCGGTCG	1.08	0.163	0.286	-0.751	-0.112	-0.281	-0.0359	-0.387
TCTGCTAGGTCAGCTGGTCAGCTAACGAGCTGCC	2.62	3.42	4.27	0.17	1.51	1.8	-0.216	-1.3
GGGACGAGGGCAAGTTGATAGCAGAGTTTGATGG	1.99	1.89	2.46	2.62	1.06	1.61	0.723	2.05
CCTAGTAGGCCAGGGTCACTCAAGCATTTCGCTT	3.03	3.04	2.56	0.104	3.3	2.94	1.18	1.6
CCAGACGGGTGAGAAGGTAACTCAGCCTCGATTA	-0.188	0.0516	0.0574	-0.845	0.0255	-0.158	-0.508	-0.29
TCTATTAGTAGATTAGGGCAACCGAAACAGCGGA	0.21	0.245	0.496	0.901	0.284	0.399	-0.319	-0.419
ATCGAAAGTTCGTGAGGTGAGTATACAGAAAGGC	1.8	2.22	1.86	2.13	1.78	2.23	1.23	1.22
GCTAGCACGCCATTTGGGTCACTCAATGACGGGC	1.32	0.76	0.779	-0.343	0.832	1.5	0.413	-0.357
TATAGTTGGTCAAAGGTCACACACTCGAAATGCG	5.04	7.01	6.33	0.941	8.14	4.24	1.79	2.12
TCTCGGAGGACAGGAAAGGTCAGAGCTCGACATC	4.65	4.1	4.39	0.817	3.83	3.25	0.943	0.606
ATATGTAGGTTACATCCGGGTCGTTCAGGCTATG	1.5	1.78	1.28	1.22	1.54	2.53	1.24	1.82
ATTTGTAGGTTAGCTGGGGTCATTCAGACTAGGC	4.03	4.33	2.95	2.56	5.57	5.34	3.84	4.65
CAGACTAGGTCAAGAGGTCAAAGTCCGCTTCCCG	5.34	8	7.45	2.6	7.71	4.23	2.26	3.84
GATACAGGGTCAAGACCAGAGTACGCGTATTGAT	3.07	4.94	4.7	2.23	5.54	3.33	0.503	2.14
GCTGCTAGGTCAGTTTGGTCAGCTAACGGGTACG	2.43	2.29	3.29	0.863	0.8	1.36	0.147	0.564
GCAGACAGGTGAAACGCAGGCAACTCAGGGTGGC	-0.0684	0.39	0.237	-0.513	0.435	0.404	-0.656	-0.588
CCTAGCAGGCCAATTTGGGTCACTCAAGGCTTGA	2.08	0.9	1.21	0.0247	0.826	3.86	0.606	-0.23
CTCAAAAGGTCGTGCTCAGGTGAGTATACCAAAC	2.79	5.29	3.99	2.02	4.73	4.13	1.02	0.794
CCTAGTGGGCCATCAGGTCATTGATATCAACGTT	2.68	2.11	1.92	0.53	1.45	3.13	2.59	1.43
CCGCCTGGGGCAAGGTTACCATAACGCACAGCCA	1.52	1.06	1.1	-0.994	0.987	1.3	0.7	-0.0695
GCTATTAGTTGAAAGGGCAACCGTATGATTCTCG	2.21	1.41	1.14	1.01	1.43	0.799	-0.237	0.306
CGTCCAACGTCAATGCTAGGTCAGTGAAAGCATT	2.01	1.36	1.14	0.107	0.267	1.6	0.388	-0.0849

Sequence	PBM binding z-score [1]	PBM binding z-score [2]	PBM binding z-score [3]	PBM binding z-score [4]	PBM binding z-score [5]	PBM binding z-score [6]	PBM binding z-score [7]	PBM binding z-score [8]
CGTCCAAGGTCAATGCTAGGTCGGTGAAAGCATT	4.24	6.11	6.15	3.31	4.83	3.79	1.98	2.04
TGAATGAGGTTAAAGATCCGGGAACGTGGCGTCG	0.578	1.5	1.05	1.22	2.61	2.12	0.411	0.437
CGTCCAAGGTCAATGCTGGGTCAGTGAAAGCATT	4.74	7.34	6.47	3.12	4.97	4.28	2.52	2.62
TCGAGAAGGTTAGGGGCATTCAGAATGGCGTCGA	1.46	1.08	0.841	0.703	1.45	1.12	0.127	0.971
CCTATTAGTTGACCATAAGGGCCACCGAAGCTCG	1.51	0.432	0.644	0.143	0.414	0.438	0.222	0.354
TGAATGAGGTTAAAGATCAGGGCACGTGGCGTCG	1.91	2.84	1.59	0.869	3.95	3.35	1.32	1.03
CCTCGGAGGACAGAAGGTCAGAACTGTCCGCTTT	3.17	2.9	2.58	0.39	1.43	1.85	0.203	0.761
ATCTCTAGGTAAAGTACAGTGAAAGATCGATAGA	0.302	0.498	0.733	0.55	0.366	0.609	0.162	0.488
TAGCCTAGGTCATGGGCCAGTAGACCACGCGAAC	3.01	4.29	4.33	-0.149	3.68	3.04	1.09	0.284
AGACTGAGGTTAAGATCAGGGAAACAGAATACAT	0.774	2.09	1.38	0.593	2.21	2.35	0.489	0.3
CCAGACAGGTGAGAAGGTGACTCAGCCTCGATTA	1.23	1.04	0.771	-0.175	0.552	0.445	0.379	-0.284
TCTGCTAGGTCAACGAGGGTCAGCTAATCTGCTA	4.57	5.29	6.13	1.47	3.94	4.76	1.14	0.552
ATCTCTAGGTAAAGATAGTTCAGGGAATGCAAAT	0.997	0.771	0.846	0.0937	0.459	0.742	0.0152	0.47
TTGCCAAGGTGAAGGTCGTTGATCCCTCTGTAGA	1.62	1.23	1.02	0.0935	1.68	2.31	0.87	0.534
ATATGTAGGTTACATCCGGGTCATTCAGGCTATG	3.04	3.77	2.17	1.01	3.39	3.75	2.57	2.83
AGTACAGGGTCATCGTAGGCCAGAGTACGCACAG	3.81	5.65	5.22	3.47	6.42	4.59	1.57	3.92
TCTTGTGGATCAGCAGGTTAAGAAAGCTGGCCAA	0.366	-0.0321	-0.331	0.589	0.119	0.227	-0.125	0.0128
GGAACGAGGGCAAGTTGATTGCAGAGTTTGATGG	1.5	1.62	2.18	2.56	0.967	1.38	-0.0249	2.02
TGTCAAAGTTCAAAAGTAACGTAAGTATCCACAC	3.09	5.13	5.21	4.25	4.57	1.86	-0.26	3.51
CGAACTCGGTCATCCAGGACAGTGAATACATTGA	1.59	2.22	2.83	0.985	0.784	2.12	0.998	1.15
TATACAGGGTCAAAGTCCAGAGTACGAATGTCGA	3.51	5.73	4.9	3.86	6.73	3.65	1.15	4.02
CTCGAAAGGTCGTGCTCAGGTGAGTATACCAAAC	2.75	5.07	3.86	2.05	4.63	4.17	1.08	1.2
